Data on 15 molecules can be found in PubChem BioAssay.

Each structure is given as a SMILES string. Calls of active or inactive are those of the source.

Test [1] concerns Plasmodium falciparum Sir2 (PF13_0152, Sir2A). Nature of the test: Plasmodium falciparum Sir2A binding compounds – biochemical, small-molecule microarray, 635 nm fluorescence, primary screen (AID 1098).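 Further: score merges spot fluorescence intensity with its signal-to-noise ratio.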 Particulars: fluorescence 635 nm, higher = more signal.
Test [2] is described as follows: probe aDKK1 binding to arrayed compounds – biochemical, biotinylated probe, 635/667 nm fluorescence, primary screen (AID 1099).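 Further: score merges 667nm spot fluorescence with signal to noise across triplicate slides; reference of the scale not given here.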 Particulars: small-molecule microarray, higher = more signal.
A short description of test [3]: probe aCHRDL2 binding to arrayed compounds – biochemical, biotinylated probe, 635/667 nm fluorescence, primary screen (AID 1100). Particulars: small-molecule microarray, higher = more signal.
Test [4] is described as follows: change in splice reporter luminescence, either direction, cell-based, HEK293, spliceosome inhibition project, primary screen (AID 1101).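 Further: HEK293 cells carrying a splicing-competent luciferase reporter gene; test concentration not given here.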 As to conditions: HEK293 splicing luciferase reporter, 24 h, higher = more signal, called active from +8 up or from −8 down.
In test [5] the target is Fibroblast growth factor 10 (Homo sapiens) (UniProt O15520). Nature of the test: compounds binding fibroblast growth factor 10 – biochemical, small-molecule microarray, 635 nm fluorescence, primary screen (AID 1102). Particulars: FGF10 binding, fluorescence 635 nm, higher = more signal.
Fibroblast growth factor 10 (Homo sapiens), sequence (O15520 whole entry, looked up): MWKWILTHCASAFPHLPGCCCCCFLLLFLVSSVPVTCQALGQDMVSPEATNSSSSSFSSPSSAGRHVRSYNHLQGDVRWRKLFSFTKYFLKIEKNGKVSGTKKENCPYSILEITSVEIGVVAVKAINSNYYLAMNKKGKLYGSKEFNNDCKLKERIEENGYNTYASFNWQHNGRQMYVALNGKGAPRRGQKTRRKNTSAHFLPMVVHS
Test [6] has as its system glycogen synthase kinase-3 (GSK3A per assay name; protocol says GSK3B). Description: compounds binding glycogen synthase kinase-3 – biochemical, small-molecule microarray, 635 nm fluorescence, GSK3A, primary screen (AID 1103). Further: the record names both GSK3A and GSK3B. As to conditions: fluorescence 635 nm, higher = more signal.
Test [7] has as its target Epidermal growth factor receptor (Homo sapiens) (UniProt P00533). Description: compounds binding epidermal growth factor receptor – biochemical, small-molecule microarray, 635 nm fluorescence, primary screen (AID 1104).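 Further: score merges 667 nm emission intensity with spot signal to noise over triplicate slides.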 Particulars: EGFR binding, higher = more signal.
Test [8] deals with Follistatin-related protein 3 (Homo sapiens) (UniProt O95633). Description: compounds binding follistatin-related protein 3 – biochemical, small-molecule microarray, 635 nm fluorescence, primary screen (AID 1105).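 Further: score merges emission near 667 nm and signal to noise per printed spot across three slides.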 As to conditions: FSTL3 binding, higher = more signal.
Follistatin-related protein 3 (Homo sapiens), sequence (O95633 whole entry, looked up): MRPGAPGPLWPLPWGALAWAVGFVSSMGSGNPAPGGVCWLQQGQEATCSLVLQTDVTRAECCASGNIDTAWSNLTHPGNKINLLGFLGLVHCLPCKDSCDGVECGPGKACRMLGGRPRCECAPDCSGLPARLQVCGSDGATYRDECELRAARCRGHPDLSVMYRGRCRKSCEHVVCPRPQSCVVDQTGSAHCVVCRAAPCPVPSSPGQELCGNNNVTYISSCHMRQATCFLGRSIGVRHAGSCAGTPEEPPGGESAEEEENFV
For test [9], the target named is Dickkopf-related protein 1 (Homo sapiens) (UniProt O94907). Description: small molecules binding DKK1 protein – biochemical, small-molecule microarray, 635 nm fluorescence scan, primary screen (AID 1106).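 Further: score merges emission near 667 nm with signal to noise over three replicate slides.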 As to conditions: higher = more signal.
Dickkopf-related protein 1 (Homo sapiens), sequence (O94907 whole entry, looked up): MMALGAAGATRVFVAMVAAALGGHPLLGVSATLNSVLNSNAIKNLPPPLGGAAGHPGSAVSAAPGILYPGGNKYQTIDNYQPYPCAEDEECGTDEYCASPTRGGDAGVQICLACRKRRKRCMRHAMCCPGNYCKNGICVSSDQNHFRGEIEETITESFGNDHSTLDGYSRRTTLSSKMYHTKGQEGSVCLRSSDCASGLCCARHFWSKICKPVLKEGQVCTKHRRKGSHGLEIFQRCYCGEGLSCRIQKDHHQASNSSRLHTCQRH
The test system of test [10] is Inhibin beta A chain (activin A). Nature of the test: small molecules binding activin A – biochemical, small-molecule microarray, 635 nm fluorescence scan, primary screen (AID 1107).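 Further: mouse activin A protein probed at 4.33 µg/mL on printed slides; score merges bound-protein fluorescence near 667 nm with spot signal-to-noise.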 As to conditions: INHBA, higher = more signal.

Epidermal growth factor receptor (Homo sapiens), sequence (P00533 whole entry, looked up): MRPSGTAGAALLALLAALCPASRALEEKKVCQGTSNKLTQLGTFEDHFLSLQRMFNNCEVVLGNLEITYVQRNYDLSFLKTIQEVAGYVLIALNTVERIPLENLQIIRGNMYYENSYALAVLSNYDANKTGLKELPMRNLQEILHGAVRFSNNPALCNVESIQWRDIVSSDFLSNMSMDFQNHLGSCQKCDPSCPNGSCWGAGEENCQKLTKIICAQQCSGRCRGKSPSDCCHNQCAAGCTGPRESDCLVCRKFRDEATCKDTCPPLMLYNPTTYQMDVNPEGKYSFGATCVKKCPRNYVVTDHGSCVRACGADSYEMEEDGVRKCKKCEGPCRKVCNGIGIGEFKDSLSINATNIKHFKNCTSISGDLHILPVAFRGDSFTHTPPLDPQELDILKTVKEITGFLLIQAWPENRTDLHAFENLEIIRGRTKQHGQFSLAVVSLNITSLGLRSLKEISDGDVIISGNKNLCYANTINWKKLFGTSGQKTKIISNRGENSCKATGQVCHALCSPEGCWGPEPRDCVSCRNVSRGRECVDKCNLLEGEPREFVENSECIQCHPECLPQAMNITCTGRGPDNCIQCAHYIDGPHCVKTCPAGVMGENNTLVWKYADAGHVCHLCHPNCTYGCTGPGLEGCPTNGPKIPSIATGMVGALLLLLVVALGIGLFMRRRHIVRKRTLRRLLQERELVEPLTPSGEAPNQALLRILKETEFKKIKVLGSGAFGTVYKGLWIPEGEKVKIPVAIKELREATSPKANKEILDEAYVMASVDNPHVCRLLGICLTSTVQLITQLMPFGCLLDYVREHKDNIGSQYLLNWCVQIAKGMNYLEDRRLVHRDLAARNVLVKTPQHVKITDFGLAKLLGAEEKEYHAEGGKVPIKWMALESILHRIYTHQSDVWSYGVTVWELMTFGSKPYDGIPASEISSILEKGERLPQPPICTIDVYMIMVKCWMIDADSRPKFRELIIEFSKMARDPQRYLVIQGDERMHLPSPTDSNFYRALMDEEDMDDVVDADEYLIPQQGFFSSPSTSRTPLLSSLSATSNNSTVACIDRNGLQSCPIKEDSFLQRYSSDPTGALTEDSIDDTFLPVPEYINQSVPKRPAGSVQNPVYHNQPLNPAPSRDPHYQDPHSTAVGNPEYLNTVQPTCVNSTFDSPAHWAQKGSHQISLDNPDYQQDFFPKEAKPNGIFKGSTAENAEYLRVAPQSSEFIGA

Regarding `COCCOC(=O)N1C(=O)[C@@]2(c3cc(C#Cc4ccc(OC)cc4)ccc31)[C@H](C(=O)Nc1nc3ccccc3s1)[C@H]1C(=O)O[C@H](c3ccccc3)[C@H](c3ccccc3)N1[C@@H]2c1ccc(OCCO)cc1`, the composite z-score in [1] was 0.557; in [2], -0.135; in [3], -0.571; in test [5], 1.37; in [6], 1.28; in [7], 0.654. The composite z-score in [8] came to 1.38; in test [9], 0.901; in [10], 0.0865. The z-score in [4] was -0.653 (inactive).

As for `COCCCNC(=O)[C@@]1(Sc2ccc(C)cc2)CC(=O)N(C2CCCCC2)[C@@H]1c1ccc(CO)cc1`, the composite z-score is 0.0677 in test [1]; 0.196 in test [2]; 0.899 in test [3]; 0.229 in test [5]; -0.823 in test [6]; -0.687 in test [7]. Moreover, the composite z-score in test [8] was -1.1; in test [9], -1.65; in test [10] it was 0.446. In addition, the z-score in test [4] is -0.397 (inactive).

For `COc1ccc(CCNC(=O)[C@@]2(Sc3ccc(C)cc3)CC(=O)N(C3Cc4ccccc4C3)[C@@H]2c2ccc(CO)cc2)cc1`, the composite z-score was 0.672 in [1]; 0.167 in [2]; -0.0208 in test [3]; 1.78 in test [5]; 1.27 in [6]; 0.494 in test [7]. In addition, the composite z-score in [8] was found to be 1.51; in test [9] it was 2.06; in [10], 1.23. In addition, the z-score in [4] was -1.67 (inactive).

In the case of `C=CCN1C(=O)[C@@]2(CCS(=O)(=O)c3ccccc3)N=C(c3ccc(OCCCO)cc3)O[C@H]2c2ccccc21`, the composite z-score in [1] came to 1.32; in [2] it was 0.331; in [3], 0.482; in test [5], 0.69; in test [6], 1.33; in test [7] it was 0.958. Further, the composite z-score in [8] came out at 1.14; in test [9], 0.822; in [10], 1.18. The z-score in test [4] was 0.095 (inactive).

Take `COC(=O)C(CC#Cc1ccc2c(c1)[C@]1(C(=O)N2)[C@H](c2ccccc2OCCO)N2[C@H](c3ccccc3)[C@H](c3ccccc3)OC(=O)[C@H]2[C@@H]1C(=O)NC[C@H](O)c1ccccc1)C(=O)OC`: the composite z-score in test [1] was 1.65; in [2], -0.378; in test [3], 0.702; in test [5], 0.928; in test [6], 1.26; in test [7] it was 0.361. Moreover, the values for the composite z-score in [8], in test [9] and in test [10] were 0.682, 0.521 and 0.897, respectively. Besides, in test [4], the z-score is -0.267 (inactive).

As to `COCCOC(=O)N1C(=O)[C@@]2(c3cc(C#CCCO)ccc31)[C@H](c1ccccc1OCCO)N1[C@H](c3ccccc3)[C@H](c3ccccc3)OC(=O)[C@H]1[C@@H]2C(=O)Nc1nc2ccccc2s1`, the composite z-score in test [1] came out at 1.5; in test [2] it was 0.95; in test [3], 0.856; in test [5] it was 0.689; in test [6], 1.2; in test [7] it was 0.397. Besides, the values for the composite z-score in [8], in test [9] and in test [10] were 0.966, 0.635 and 0.46, respectively. In addition, the z-score in test [4] is -0.713 (inactive).

On to `O=C1NC(=O)C2C1C=CC(C(O)c1cccc3ccccc13)N2Nc1ccc(Cl)cc1Cl` (stereo not given), for which the composite z-score was 0.477 in test [1]; 0.911 in test [2]; 1.16 in test [3]; 0.46 in [5]; 0.267 in [6]; -0.459 in [7]. Also, the figures for the composite z-score in test [8], in test [9] and in test [10] were 0.0589, -1.03 and 1.01, respectively. In test [4], the z-score is 1.02 (inactive).

As to `COCCOC(=O)N1C(=O)[C@@]2(c3cc(C#CCCO)ccc31)[C@H](C(=O)Nc1nc3ccccc3s1)[C@H]1C(=O)O[C@H](c3ccccc3)[C@H](c3ccccc3)N1[C@@H]2c1ccccc1OCCO`, the composite z-score in [1] was determined as 1.42; in test [2], 0.331; in test [3], 0.411; in test [5], 1.12; in test [6] it was 1.08; in test [7] it was 0.561. Besides, the results for the composite z-score in test [8], in test [9] and in test [10] were 1.11, 0.452 and 0.923, respectively. Moreover, the z-score in test [4] is 0.0499 (inactive).

For `Cn1cccc1C(O)C1C=CC2C(=O)NC(=O)C2N1Nc1ccc(Cl)cc1Cl` (stereo not given), the composite z-score in test [1] came out at 1.21; in test [2] it was 1.3; in test [3], 1.33; in test [5] it was 0.914; in test [6] it was 0.593; in test [7] it was 0.295. The values for the composite z-score in test [8], in [9] and in test [10] were 1.34, -0.43 and 0.657, respectively. For the same molecule, the z-score in test [4] is 1.08 (inactive).

For `COc1ccc(C(O)C2C=CC3C(=O)N(c4ccccc4)C(=O)C3N2Nc2ccc([N+](=O)[O-])cc2)cc1` (stereo not given), the composite z-score amounted to 1.43 in test [1]; 1.37 in test [2]; 1.23 in [3]; 0.774 in [5]; 0.998 in [6]; 0.0207 in test [7]. For the same molecule, the composite z-score is 0.952 in test [8], -0.655 in [9] and 0.918 in test [10]. In addition, the z-score in test [4] was 0.304 (inactive).

Regarding `CC(C)(C)OC(=O)CC[C@@]1(C(=O)NCc2ccccc2)N=C(c2ccc(OCCCO)cc2)O[C@@H]1c1ccccc1N=[N+]=[N-]`, the composite z-score in test [1] stood at 0.71; in test [2], 1.03; in [3], 1.29; in [5] it was 1.39; in test [6] it was 1.18; in test [7] it was 0.373. Besides, the values for the composite z-score in [8], in test [9] and in [10] were 1.26, 0.0295 and 0.795, respectively. In test [4], the z-score was -1.18 (inactive).

In the case of `COC(=O)C(CC#Cc1ccc2c(c1)[C@]1(C(=O)N2)[C@H](C(=O)N2CCN(c3ncccn3)CC2)[C@H]2C(=O)O[C@H](c3ccccc3)[C@H](c3ccccc3)N2[C@@H]1c1ccc(OCCO)cc1)C(=O)OC`, the composite z-score in test [1] was 1.22; in [2], 0.0224; in test [3], -0.0434; in [5], 1.17; in test [6], 0.994; in test [7], 0.68. Also, the figures for the composite z-score in test [8], in [9] and in test [10] were 1.39, 0.612 and 0.0693, respectively. Further, the z-score in test [4] was -0.152 (inactive).

Turning to `O=C1OCC=C[C@H]2OC34C=CCN(c5ccc(Cl)cc5)C(=O)[C@H]3N(CCO)C(=O)[C@@H]4[C@@H]12` (stereo not given in full), the composite z-score in test [1] is 0.201; in [2], -0.521; in [3], 0.777; in test [5], -0.25; in test [6], -0.747; in [7], -0.962. Further, the composite z-score was -1.68 in [8], -1.71 in test [9] and -0.303 in test [10]. Moreover, the z-score in test [4] was 0.169 (inactive).

On to `CCOc1cc(C(O)C2C=CC3C(=O)N(C)C(=O)C3N2Nc2ccccc2)ccc1O` (stereo not given), for which the composite z-score in test [1] amounted to 0.764; in test [2], 0.791; in [3], 0.0692; in [5] it was 0.736; in [6], 0.57; in test [7] it was 0.0228. Moreover, the composite z-score was 0.0592 in [8], -0.329 in [9] and 0.569 in test [10]. For the same molecule, the z-score in test [4] is 0.719 (inactive).

Consider `C=CCC(OC(C)=O)[C@@H]1[C@@H](N(Cc2cc3ccccc3o2)C(=O)c2ccc(C)cc2)c2cc(OCCCO)ccc2N1C(=O)Cc1ccc(OC)cc1` (stereo not given in full), for which the composite z-score is -0.0682 in [1]; -0.199 in test [2]; 0.33 in test [3]; 0.289 in test [5]; 0.121 in test [6]; -0.147 in [7]. Also, the composite z-score in test [8] came out at 0.087; in test [9] it was 0.0807; in [10], 1.01. Moreover, the z-score in test [4] was -0.669 (inactive).
